Most compounds without a hit are left out; they make up all but 3.2% or so of the library.
TMEM16A act: TMEM16A chloride channel activators or potentiators, primary screen, cell-based, HTS; HEK293 TMEM16A/YFP-H148Q/I152L, iodide quench fluorescence; stronger effect = lower value; B-score at 10 µM; 340,000 tested, 0.3% active; AID 623877, 2012;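 active = fluorescence-ratio B-score plate-corrected deviation score at least 3 library SD below zero, with starting fluorescence score within 5 deviations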;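 note: channel opened by trigger with iodide after compound preincubation; score built on the fluorescence ratio of max minus min over baseline; more negative score means more quench and so TMEM16A activation or potentiation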
CHT inh: inhibitors of human choline transporter CHT; High affinity choline transporter 1 (Homo sapiens), Q9GZV3; CHT-expressing cells, membrane potential dye, choline response; stronger effect = lower value; B-score at 10 µM; 310,000 tested, 0.86% active; AID 488975, 2010;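 active = B-score over 3 SD under the library average, and starting fluorescence ratio not unusually high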;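 note: choline stimulus applied at its EC90 after an EC20 pre-addition; B-score computed on integrated fluorescence ratio after choline addition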
CHT PAM: CHT positive allosteric modulators, primary screen, cell-based, membrane potential dye, choline EC20. B-score at 10 µM. CHT-expressing cells; stronger effect = higher value; LV-AA mutant CHT in HEK293 cells. 310,000 tested, 0.49% active;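 active = initial fluorescence not abnormally high and integrated response B-score, plate-corrected, over 3 SD above library mean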
Kir21 block: inhibitors of mouse Kir2.1 inward-rectifier potassium channel. 310,000 tested, 0.85% active. HEK293-Kir2.1, FluxOR thallium flux fluorescence; stronger effect = lower value. B-score at 10 µM. Inward rectifier potassium channel 2 (Mus musculus), P35561;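 active = fluorescence ratio B-score at or below minus 3 SD of library scores, with starting-brightness B-score within 2 SD, cut at about -4.2 in these data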;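 note: channel flux triggered by added potassium and thallium sulfate stimulus; B-score of peak minus minimum fluorescence over baseline after thallium stimulus; more negative B-score means stronger Kir2.1 block with less thallium influx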
Target sequence (P35561 whole entry, looked up): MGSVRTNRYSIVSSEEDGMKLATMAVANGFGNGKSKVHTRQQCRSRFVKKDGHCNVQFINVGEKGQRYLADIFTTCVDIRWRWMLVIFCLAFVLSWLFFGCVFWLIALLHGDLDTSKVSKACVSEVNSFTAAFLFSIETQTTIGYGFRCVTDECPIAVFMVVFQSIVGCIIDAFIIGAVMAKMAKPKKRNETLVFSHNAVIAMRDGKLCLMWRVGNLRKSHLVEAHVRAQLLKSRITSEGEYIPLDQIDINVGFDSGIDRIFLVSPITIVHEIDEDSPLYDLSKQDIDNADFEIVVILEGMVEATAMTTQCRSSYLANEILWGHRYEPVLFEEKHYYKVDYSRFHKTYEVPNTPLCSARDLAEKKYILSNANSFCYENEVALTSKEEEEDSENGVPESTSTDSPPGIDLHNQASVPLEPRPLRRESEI
TMEM16A inh: TMEM16A chloride channel inhibitors, primary screen, cell-based, HTS; normalized B-score (activity score, 25-100; higher = stronger inhibition) at 10 µM; 310,000 tested, 1.2% active; HEK293 TMEM16A/YFP iodide influx fluorescence, ionomycin;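 active = ratio plate-corrected score three or more library SD toward inhibition, starting fluorescence score within five deviations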;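 note: score derived from kinetic fluorescence span divided by baseline fluorescence per well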
Rce1 inhib: yeast Rce1p protease inhibitors, primary screen, biochemical, fluorescence, cell-free homogeneous; CAAX prenyl protease 2 (Saccharomyces cerevisiae (strain ATCC 204508 / S288c)), Q03530; calls only; yeast membranes, quenched prenylated peptide cleavage fluorescence; AID 2563, 2010; 290,000 tested, 0.27% active;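 active = fall in fluorescence gain of 50% or more versus controls, with final raw signal at or below 3038400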
CHT block conf: CHT inhibitors, confirmation, cell-based, membrane potential dye, duplicate | CHT activity remaining % of control (stronger effect = lower value), % at 10 µM | shares compounds with CHT inh | CHT-expressing cells, choline membrane potential dye; LV-to-AA substituted CHT, HEK293 cells | AID 493221, 2011 | 2,400 tested, 70% active;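 active = choline transporter activity left, mean of duplicates at 10 µM, below buffer-only control mean minus 3 SD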;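 note: depolarization triggered by choline at its EC90 following an EC20 pre-addition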
HEK293 MPD ctr: membrane potential effects in parental HEK293, counter-screen for CHT inhibitor project, cell-based, membrane potential dye; shares compounds with CHT inh; membrane potential ratio readout (active if shifted either direction beyond buffer ±3SD; no single direction) at 10 µM; choline response; active = decrease or increase beyond buffer ±3SD; 2,400 tested, 4% active;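 note: parental cells lack the transporter so any hit is non-specific; ratio is peak minus trough fluorescence over baseline after EC90 choline challenge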
A number is an active result; n = inactive; x = not tested or not shown; + = active, no number.

SMILES	TMEM16A act	CHT inh	CHT PAM	Kir21 block	TMEM16A inh	Rce1 inhib	CHT block conf	HEK293 MPD ctr
COc1cccc(NC(=O)COc2ccc(Br)c(C)c2)c1	n	n	n	n	n	n	x	x
CC(NC(=O)c1ccc(OC2CCN(Cc3ccccn3)CC2)cc1)c1ccccc1 (stereo not drawn)	n	-10	n	n	n	n	-1.0%	n
CC1=C(C(=O)OC(C)C)C(c2ccc(Br)s2)NC(=O)N1C (stereo not drawn)	n	-5.12	n	n	n	n	57.7%	n
CC(C)(C)CC(=O)NCCc1csc(-c2ccccc2)n1	n	-5.3	n	n	n	n	55%	n
Cc1ccc(NC(=S)Nc2ccc(C(C)C)cc2)cc1S(=O)(=O)N1CCCCCC1	n	n	n	n	n	n	x	x
Cc1cc(=O)[nH]c(SCC(=O)Nc2ccc(F)cc2)c1C#N	n	-10.2	n	n	n	n	62.2%	n
N/C(CN1CCCC1=O)=N\OC(=O)c1ccc(Cl)cc1	n	n	n	n	n	n	x	x
Cc1nnc(C)n1/N=C/c1cc(Br)cc(Br)c1O	n	-6.84	n	n	n	n	34.3%	n
CCOC(=O)c1cnn(-c2ccccc2)c1NC(=O)c1ccccc1	n	n	n	n	n	n	x	x
O=[N+]([O-])c1cc(C(F)(F)F)cc([N+](=O)[O-])c1N1CCCNCC1	n	-8.77	n	n	n	n	16.3%	n
Cc1nn(CC2CC2)c(=O)n1-c1cccc(Cl)c1	n	-5.78	n	n	n	n	n	n
CC1(C)CC2CC(C)(CN2c2ncnc3ccccc23)C1 (stereo not drawn)	n	-5.1	n	n	n	n	48%	n
N=C1CCCN1CC(=O)c1ccc(Cl)cc1	n	-10.1	n	n	n	n	9.8%	n
O=C(O)c1cnn(-c2nc(-c3cccc([N+](=O)[O-])c3)cs2)c1C(F)(F)F	n	-6	n	n	n	n	66%	n
COc1ccc(/C=C(\NC(=O)c2ccc(C)cc2)C(=O)NCCCN2CCOCC2)cc1OC	n	n	n	n	n	n	x	x
CC(=O)/C=C(\C)Nc1ccccc1O	n	n	n	n	n	n	x	x
CNC(=O)/C(=C\c1cccc(Oc2ccccc2)c1)NC(=O)c1ccccc1	n	n	n	n	n	n	x	x
CCc1ccccc1NC(=O)C(Cc1ccccc1)c1nn[nH]n1 (stereo not drawn)	n	n	n	n	n	n	x	x
O=C(O)CC(Cc1ccc(Cl)cc1)C(=O)Nc1cc(Cl)ccc1Cl (stereo not drawn)	n	-5.34	n	n	n	n	52.8%	n
Cc1ccc(CNC(=O)c2ccc3c(=O)[nH]c4c(C(=O)NCC5CCCO5)sc(=S)n4c3c2)cc1 (stereo not drawn)	n	n	n	n	n	n	x	x
CCC(Oc1ccc2c(c1)C(=O)CC(C)(C)O2)C(=O)NCCN1CCCCCC1 (stereo not drawn)	n	-6.41	n	n	n	n	31.0%	n
CN(C)CCCNC(=O)/C(=C\c1ccc(-c2ccc(Br)cc2)o1)NC(=O)c1ccccc1	n	n	n	n	n	n	x	x
C=CCN(CC=C)S(=O)(=O)c1ccc2nc(NC(=O)C3CCCO3)sc2c1 (stereo not drawn)	n	-5.01	n	n	n	n	58.2%	n
COc1ccc(-n2nc(C(=O)NCC(=O)NCc3ccccc3OC)c3ccccc3c2=O)cc1	n	n	n	n	n	n	x	x
CC(NC(=O)c1cccc(N(C)C)c1)c1ccc(-n2ccnc2)cc1 (stereo not drawn)	n	n	n	n	n	n	x	x
SMILES	TMEM16A act	CHT inh	CHT PAM	Kir21 block	TMEM16A inh	Rce1 inhib	CHT block conf	HEK293 MPD ctr
Cc1ccc(S(=O)(=O)N2CCC(C(=O)N3Cc4ccccc4C3)CC2)cc1	n	n	n	n	n	n	x	x
O=C(CCSCCC(=O)NN=Cc1ccc(F)cc1)NN=Cc1ccc(F)cc1	n	x	x	x	x	x	x	x
CN(C)CCNC(=O)/C(=C/c1ccc(-c2cccc([N+](=O)[O-])c2)o1)NC(=O)c1ccccc1	n	n	n	n	n	n	x	x
COc1ccc(-n2c(=O)c(CCC(=O)N(C)Cc3ccccc3C)nc3ccccc32)cc1	n	n	n	n	n	n	x	x
CC(=O)Nc1ccc(S(=O)(=O)Nc2nc3ccccc3nc2Nc2ccc(N)cc2)cc1	n	-5.1	n	n	n	n	67%	n
CN1/C(=C\C=Nc2cc(S(=O)(=O)N3CCOCC3)ccc2N2CCOCC2)C(C)(C)c2ccccc21	n	n	n	n	n	x	20.9%	n
CN1CCN(CCNC(=O)c2ccc3nc(-c4ccc(F)cc4)c(-c4ccc(F)cc4)nc3c2)CC1	n	-11.6	n	n	n	n	8.4%	n
O=C(NC1CC1)C1=C[C@H](c2csc3ccccc23)C[C@H](OCc2ccc(CO)cc2)O1	n	-5.2	n	n	n	n	56%	n
O=C(CCNC(=O)c1ccc(Br)cc1)NNC(=O)c1ccccc1	n	x	x	x	x	x	x	x
NCCCn1c(C(=O)c2cc(Cl)c(N)c(Cl)c2)c2ccc(C(F)(F)F)cc2[n+]1[O-]	n	-8.15	n	n	n	+	14.1%	n
Cc1noc(C)c1S(=O)(=O)Nc1ccccc1Oc1ccccc1	n	-13	n	n	n	n	n	n
CCn1cc(-c2ccccc2)c(C(=O)O)c1-c1ccc(OC)cc1	n	n	n	n	n	n	x	x
COc1ccc(C(C(=O)NC2CCCCC2)N(C(=O)c2ccco2)c2ccccc2C(C)=O)cc1OC (stereo not drawn)	n	-5.1	n	n	n	n	71%	n
CC1CN(C(=O)COC(=O)Cc2c(F)cccc2Cl)CC(C)O1 (stereo not drawn)	n	x	x	x	x	x	x	x
S=C(Nc1ccc(Cc2ccncc2)cc1)Nc1cccc(Cl)c1	n	-6.6	n	n	n	n	n	n
COc1ccc(CCNC(=O)C2CCCN2C(=O)Nc2ccc(F)cc2)cc1OC (stereo not drawn)	n	n	n	n	n	n	x	x
Cc1ccc(-c2csc(/C(C#N)=C(\O)CCl)n2)cc1	n	x	x	n	x	n	x	x
O=C(CSc1ccccc1)NNC(=O)c1ccccc1O	n	n	n	n	n	n	x	x
CCCCc1ccc(NC(=S)NCC2CCCO2)cc1 (stereo not drawn)	n	-11	n	n	n	x	49%	n

Source: PubChem BioAssay
